Fam108B inh – mouse Fam108B serine hydrolase inhibitors, primary screen, counter-screen for RBBP9 inhibitor project, biochemical, fluorescence polarization; AID 1947, 2009; inhibition, % at 9.51 µM; recombinant Fam108B, FP-Rh probe fluorescence polarization; 300,000 compounds, 0.33% hits;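 active = inhibition above the screen mean inhibition plus 3 SD, computed separately per campaign, cut at about 18% in these data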;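 note: inhibitors lower polarization as less probe binds the enzyme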
PME-1 inh – PME-1 inhibitors via competitive probe labeling, primary screen, biochemical, fluorescence polarization, FP-Rh probe, HTS. Protein phosphatase methylesterase 1 (Homo sapiens), Q9Y570. recombinant PME-1. inhibition, % at 5.9 µM. 320,000 compounds, 0.53% hits. AID 2130, 2009;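 active = inhibition above the campaign mean of all compounds plus 3 SD, cut at about 26% in these data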;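 note: competitive labeling of PME-1 active site by serine hydrolase directed probe; 0% = PME-1 with DMSO and 100% = wells lacking PME-1 enzyme; inhibitors block probe labeling so polarization falls and inhibition rises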
GSTO1 counter – inhibitors of recombinant GSTO1, primary screen, counter-screen for RBBP9 inhibitor project, biochemical, fluorescence polarization. inhibition, % at 5.96 µM. activity-based probe fluorescence polarization. 300,000 compounds, 1.1% hits;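 active = inhibition above the campaign mean inhibition plus 3 SD, cut at about 35% in these data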;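 note: 0% = GSTO1-1 with DMSO and 100% = wells lacking GSTO1-1 enzyme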
Target sequence (P78417 whole entry, looked up): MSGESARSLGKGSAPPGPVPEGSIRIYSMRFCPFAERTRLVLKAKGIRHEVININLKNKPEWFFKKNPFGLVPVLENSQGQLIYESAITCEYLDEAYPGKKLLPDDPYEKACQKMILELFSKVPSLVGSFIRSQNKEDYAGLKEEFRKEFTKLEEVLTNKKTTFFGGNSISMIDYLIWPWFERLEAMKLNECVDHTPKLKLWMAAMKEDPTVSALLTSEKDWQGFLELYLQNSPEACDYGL
pPAFAH FP inh – pPAFAH enzyme inhibitors, primary screen, biochemical, fluorescence polarization, human; 330,000 compounds, 1.5% hits; inhibition, % at 3.39 µM; Platelet-activating factor acetylhydrolase (Homo sapiens), Q13093; AID 463082, 2010; recombinant pPAFAH, FP-rhodamine probe fluorescence polarization;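 active = inhibition above the mean inhibition across the screen plus 3 SD, cut at about 25% in these data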;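 note: inhibitors block binding of the rhodamine activity-based probe so polarization drops; 0% = enzyme with DMSO and 100% = wells lacking pPAFAH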
PAD4 FP inh – human PAD4 inhibitors, primary screen, biochemical, fluorescence polarization, 1536-well format; recombinant PAD4, RCA probe fluorescence polarization; inhibition, % at 6.36 µM; 330,000 compounds, 0.41% hits; AID 485272, 2010; Protein-arginine deiminase type-4 (Homo sapiens), Q9UM07;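 active = percent inhibition above a cutoff equal to the mean of all tested compounds plus 3 SD, cut at about 15% in these data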;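 note: 0% = PAD4 with RCA probe and DMSO and 100% = probe without PAD4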
GSTO1 confirm – GSTO1 inhibitor hit confirmation, counter-screen for RBBP9 inhibitor project, biochemical, fluorescence polarization, triplicate. shares compounds with GSTO1 counter. recombinant GSTO1, probe fluorescence polarization. inhibition, % at 5.96 µM. 2,400 compounds, 54% hits. AID 2176, 2009;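 active = inhibition above the primary screen's cutoff, its mean inhibition plus 3 SD, cut at about 35% in these data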;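 note: loss of polarization as inhibitors block binding of rhodamine sulfonate ester activity probe; 0% = GSTO1 with DMSO and 100% = wells lacking GSTO1 enzyme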
GSTO1 ABPP inh – inhibitors of purified human GSTO1, late-stage follow-up, biochemical, gel ABPP, SE-Rh probe, percent inhibition. shares compounds with GSTO1 counter. AID 463110, 2010. inhibition, % at 1 µM. 130 compounds, 30% hits. recombinant GSTO1, gel ABPP SE-Rh probe fluorescence;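 active = inhibition of the enzyme GSTO1 above about 75%, limit read from the data; inactive = inhibition below that limit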
The depositor's hits bear a star; / = no result given. The list is not random: actives were taken first. Their share in the collection is about 2.3%.

SMILES | Fam108B inh | PME-1 inh | GSTO1 counter | pPAFAH FP inh | PAD4 FP inh | GSTO1 confirm | others
CCOC(=O)C1=C(Cc2ccc(F)cc2)C(=O)c2ccccc2C1=O | 7 | 4 | 38* | 9 | -37 | 4
COC(C[C@@H]1O[C@H]1[C@H](O)[C@@H](C)OCc1ccccc1)OC | -2 | -6 | 40* | 1 | 1 | 7
Cc1c(Cl)cccc1N=Cc1ccc([N+](=O)[O-])s1 | 8 | 1 | 39* | 11 | -11 | 16
O=C(N=Nc1c(O)[nH]c2ccc(F)cc12)c1ccc(NS(=O)(=O)c2cccs2)cc1 | / | 10 | / | 6 | -5 | /
O=C(CCNC(=O)c1ccccc1)NNC(=O)COc1ccccc1Cl | / | / | / | -6 | 0 | /
COc1ccc(NC(=O)NNC(=O)c2ccc3ccccc3c2O)c(OC)c1 | 2 | 3 | 7 | 11 | 2 | /
CC1(OC(=O)C2CCCC2)C(=O)C=C2C=C(c3ccsc3)N(C3CCCCC3)C=C2C1=O (stereo unspecified) | 12 | 1 | 43* | 8 | -5 | 18
Cc1nnc(N/N=C/c2c(O)n(-c3cccc(C(F)(F)F)c3)c(=O)c3ccccc23)[nH]c1=O | 14 | 2 | 39* | 2 | -3 | 19
OCCN1CCN(c2ncnc3sc(-c4ccccc4)cc23)CC1 | 1 | -2 | 9 | 3 | 4 | /
O=C(Cn1cnc([N+](=O)[O-])n1)NCCO | 3 | 2 | 4 | 0 | 9 | /
CC1(O)C(=O)C=C2C=C(C3CC3)OC=C2C1=O (stereo unspecified) | 5 | 10 | 18 | 9 | 0 | /
O=C(O)CCn1nnc2ccccc21 | 0 | -4 | -1 | 3 | 1 | /
CC(NC(=O)COC(=O)c1ccco1)c1ccccc1 (stereo unspecified) | 2 | -1 | 2 | 4 | -3 | /
CC(=O)c1cc2c(cc1NC(=O)c1cccc(S(=O)(=O)N3CCN(C)CC3)c1)OCO2 | 7 | 1 | 61* | 1 | -15 | 22
Cc1ccc(/C=N/N=C2/NC(=O)C(CC(=O)Nc3ccccc3)S2)o1 (stereo unspecified) | 1 | -4 | -1 | 5 | 0 | /
COc1ccc(C(C(=O)NC2CCCCC2)N(C(=O)CCl)c2ccc(C)cc2)cc1 (stereo unspecified) | 0 | 5 | 89* | 2 | 3 | 95* | GSTO1 ABPP inh=88*
Cc1ccccc1CCNC(=O)Cn1ccc2cc(S(=O)(=O)N3CCCC3)ccc21 | -1 | 20 | -1 | 6 | 2 | /
CNC(=O)c1cccc(NC(=O)CCCNC(=O)c2ccc(Cl)cc2)c1 | 3 | 0 | 1 | -1 | -6 | /
Cc1ccc(C2C3=C(CC(C)(C)CC3=O)NC3=C2C(=O)c2ccccc23)cc1 (stereo unspecified) | 7 | 8 | 2 | 14 | 5 | /
COC(=O)CN1C(=O)C2(C(C#N)=C(N)Oc3c2c(C)nn3-c2ccccc2)c2ccccc21 (stereo unspecified) | 4 | 4 | 42* | 9 | -3 | 15
Cc1sc2ncnc(OCC(=O)NC3CCS(=O)(=O)C3)c2c1C (stereo unspecified) | -1 | 3 | 3 | -1 | -3 | /
C#CCOCCOCCOCCNc1nc(N2CCN(C(=O)Cn3cc(CCCCN)nn3)CC2)nc(N2CCN(C(=O)[C@H](CCCCN)n3cc(CCCC)nn3)CC2)n1 | 4 | 2 | 60* | 3 | -2 | 2

Screening results: PubChem, The Scripps Research Institute Molecular Screening Center
